In the supplement of paper PMC4962491:
± gives the standard deviation of the averaged measurements.

Tested on: FaDu
Experiment: mitochondrial oxygen consumption rate normalised to cell number, Z score vs plate DMSO wells; higher = higher oxygen consumption (negative = OCR reduction)
Details: treatment time 24 h, assay medium: 5 mM glucose, 5 mM pyruvate, 4 mM glutamine
Description: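 Secondary screen: FaDu cells were incubated 24 h with the top 130 primary hits at 0.08, 0.4, 2 or 10 uM. Mitochondrial-specific OCR (basal minus antimycin A) was measured on a Seahorse XF96 in medium with 5 mM glucose, 5 mM pyruvate and 4 mM glutamine and normalised to Hoechst cell number. OCR score = (OCR - mean of plate DMSO wells) / SD of plate DMSO wells. Three repeats.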
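Note: compound exposure in DMEM (4 mM L-glutamine, 5 mM glucose), antimycin A injected at 2 µM after the basal reading and its residual OCR subtracted from basal.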

SMILES	mitochondrial oxygen consumption rate normalised (0.08 µM)	mitochondrial oxygen consumption rate normalised (0.4 µM)	mitochondrial oxygen consumption rate normalised (2 µM)	mitochondrial oxygen consumption rate normalised (10 µM)
COc1cc([C@@H]2c3cc4c(cc3[C@H](O)[C@H]3COC(=O)[C@H]23)OCO4)cc(OC)c1OC	-0.539 ± 1.6	-0.043 ± 0.98	0.427 ± 0.56	-0.617 ± 1.2
CC[C@H]1CN2CCc3cc(OC)c(OC)cc3[C@@H]2C[C@@H]1C[C@H]1NCCc2cc(OC)c(OC)cc21	-2.43 ± 0.17	-3.08 ± 0.73	-9.68 ± 0.42	-11.8 ± 0.41
CC(C)[N+](C)(CCC(C(N)=O)(c1ccccc1)c1ccccc1)C(C)C	-0.746 ± 1.7	0.934 ± 0.43	0.355 ± 1.3	-0.361 ± 2
COc1ccc(Cc2nccc3cc(OC)c(OC)cc23)cc1OC	0.452 ± 1	1.06 ± 1.4	0.739 ± 0.59	-0.208 ± 3.2
C=C1C[C@@H]2[C@H](CC[C@]3(C)C(=O)CC[C@@H]23)[C@@]2(C)C=CC(=O)C=C12	-0.364 ± 0.53	1.24 ± 0.73	-0.149 ± 1	0.548 ± 0.94
S=C=NCc1ccccc1	0.549 ± 1.3	1.06 ± 1.3	0.157 ± 2.2	
O=c1[nH]c2ccccc2n1C1CCN(CCCC(c2ccc(F)cc2)c2ccc(F)cc2)CC1	0.0686 ± 1.5	0.719 ± 0.8	-0.247 ± 1	-2.41 ± 0.47
CCCCCCCCCCCCCCCC[n+]1ccccc1	-1.4 ± 1.2	-7.98 ± 1.3	-12.98 ± 0.12	
CCN1C[C@]2(COC)[C@H](O)C[C@H](OC)[C@@]34[C@@H]5C[C@@]6(O)[C@H](OC(=O)c7ccccc7)[C@@H]5[C@@](OC(C)=O)([C@@H]([C@H](OC)[C@H]23)[C@@H]14)[C@@H](O)[C@@H]6OC	-1.27 ± 0.64	0.916 ± 0.68	-0.205 ± 0.67	-1.19 ± 2.6
CC(=O)Oc1ccc(Cl)c2cccnc12	1.68 ± 0.74	1.4 ± 1.5	1.41 ± 0.58	-4.99 ± 1.8
CC(=O)O[C@H]1C[C@H](O[C@H]2[C@@H](O)C[C@H](O[C@H]3[C@@H](O)C[C@H](O[C@H]4CC[C@@]5(C)[C@H](CC[C@@H]6[C@@H]5C[C@@H](O)[C@]5(C)[C@@H](C7=CC(=O)OC7)CC[C@]65O)C4)O[C@@H]3C)O[C@@H]2C)O[C@H](C)[C@H]1O[C@@H]1O[C@H](CO)[C@@H](O)[C@H](O)[C@H]1O	-0.88 ± 0.81	-3.22 ± 1.3		
